Screening data as filed in PubChem BioAssay.
CYP2C19 inh: blockers of cytochrome P450 2C19 activity – biochemical, luminescence, ADME assay, primary screen; hit rate 21% among 96,000; inhibition, % at 5 µM; AID 778, 2007; CYP2C19 Supersomes, luciferin-H EGE luminescence, 30 min;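 active = CYP2C19 inhibition above a set limit at 5 µM in the primary screen, cut at about 50% in these data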;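 also: plate controls were negative control wells for no effect and 2.5 mM tranylcypromine positive control for full effect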
Target sequence (P33261 whole entry, looked up): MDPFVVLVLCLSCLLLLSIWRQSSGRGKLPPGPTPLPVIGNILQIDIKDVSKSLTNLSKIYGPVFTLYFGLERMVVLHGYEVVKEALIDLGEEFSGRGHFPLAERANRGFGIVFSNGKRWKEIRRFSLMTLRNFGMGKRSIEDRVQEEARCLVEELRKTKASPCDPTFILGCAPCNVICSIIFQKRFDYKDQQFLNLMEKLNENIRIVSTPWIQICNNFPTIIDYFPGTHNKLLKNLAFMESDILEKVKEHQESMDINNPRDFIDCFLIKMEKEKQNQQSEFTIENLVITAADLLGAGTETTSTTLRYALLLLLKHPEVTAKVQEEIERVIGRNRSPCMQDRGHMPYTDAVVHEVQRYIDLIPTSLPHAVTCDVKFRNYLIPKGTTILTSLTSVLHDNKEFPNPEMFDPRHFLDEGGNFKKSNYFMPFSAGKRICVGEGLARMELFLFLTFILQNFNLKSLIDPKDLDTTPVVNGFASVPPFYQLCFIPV
CYP2C9 inh: blockers of cytochrome P450 2C9 activity – biochemical, luminescence, ADME assay, primary screen; P11712; CYP2C9 Supersomes, luciferin-H conversion; inhibition, % at 5 µM; hit rate 20% among 96,000; AID 777, 2007;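 active = blocking of liver enzyme CYP2C9 beyond about 50% at 5 µM, limit read from the data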
CYP2C19 activ: human CYP2C19 activators, primary screen, biochemical, luminescence. recombinant CYP2C19, luciferin-H EGE luminescence; stronger effect = higher value; 0 = fully inhibited enzyme, 1 = untreated enzyme. Cytochrome P450 2C19 (Homo sapiens), P33261. 96,000 tested, under 10 active. activation factor at 5 µM. AID 1025, 2008;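 active = activation factor of at least 2 at 5 µM in the primary screen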;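 also: 0 = wells with 2.5 mM tranylcypromine and 1 = vehicle-only wells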
CYP2C9 activ: human CYP2C9 activators, primary screen, biochemical, luminescence; Cytochrome P450 2C9 (Homo sapiens), P11712; recombinant CYP2C9, luciferin-H conversion; stronger effect = higher value; factor 1 = untreated enzyme, 0 = blocked; activation factor at 5 µM; hit rate 1.4% among 96,000;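 active = activation factor of 2 or more for CYP2C9 at a 5 µM dose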;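 also: 0 = sulfaphenazole-blocked wells and 1 = vehicle-only wells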
* = called active by the depositor. Hits are enriched below; roughly 31% of the tested compounds scored in any of these assays.

SMILES	CYP2C19 inh	CYP2C9 inh	CYP2C19 activ	CYP2C9 activ
CN(C)C(=O)NC(O)C(Cl)Cl (stereo not drawn)	-1	-4	1	1
Nc1c(C(=O)c2ccccc2)oc2ccccc12	85*	34	0.1	0.7
CCN1CCN(C(c2cccs2)C(C)NC(=O)NC2CCCCC2)CC1 (stereo not drawn)	-2	6	1	0.9
O=C(CN1C(=O)C2C3c4ccccc4C(c4ccccc43)C2C1=O)N1CCOCC1 (stereo not drawn)	4	-1	1	1
Cc1sc2nc(N)sc2c1C	-7	-6	1.1	1.1
COc1ccc(CCNC(=O)c2c(-c3ccccc3Cl)noc2C)cc1	80*	68*	0.2	0.3
CC1(C)CC(=O)c2cc(OCC(=O)NCCCN3CCN(c4ccc(F)cc4)CC3)ccc2O1	8	14	0.9	0.9
COc1ccccc1CCNC(=O)c1ccoc1C	83*	33	0.2	0.7
CCOc1cc(C(=O)Nc2ccc(S(=O)(=O)N3CCOCC3)cc2)cc(OCC)c1OCC	-26	4	1.3	1
O=C(Nc1ccc2c(c1)CCC2)C1COc2ccccc2O1 (stereo not drawn)	95*	-1	0	1
C/C=C(\C)CN1CCN(c2ccccc2F)CC1	73*	23	0.3	0.8
COc1ccc(NC(=S)NC(NC(=O)/C=C/c2ccccc2)C(Cl)(Cl)Cl)cc1 (stereo not drawn)	24	80*	0.8	0.2
Cc1ccccc1N1CCN(Cc2c[nH]c3ccccc23)CC1	56*	20	0.4	0.8
CCOC(=O)c1c(C)[nH]c(C(=O)COC(=O)C2CC2C)c1C (stereo not drawn)	73*	98*	0.3	0
Cc1nnc2sc(-c3ccccn3)nn12	-5	-7	1.1	1.1
O=C(NCc1ccco1)c1ccccc1NS(=O)(=O)c1ccc2c(c1)OCCO2	56*	-61	0.4	1.6
Cc1c(C)n(C)c2ccc(C(=O)Nc3cccc4ccccc34)cc12	16	-267	0.8	3.7*
CCOC(=O)C1=CN(c2cccc(F)c2)C=C(C(=O)OCC)C1c1cc(OC)c(O)c([N+](=O)[O-])c1	-16	57*	1.2	0.4
CN(C)CCNc1nc(-c2ccco2)c2c(c1C#N)CC(C)(C)OC2	-9	4	1.1	1
CC(NC(=O)C1C(=O)N(CCO)C2(C)CC1c1ccccc1O2)c1ccccc1 (stereo not drawn)	8	20	0.9	0.8
C=CC(=C)CC(NC)c1ccccc1 (stereo not drawn)	-1	-10	1	1.1
COc1ccc(C(c2nnnn2CC2CCCO2)N2CCN(c3ccccc3)CC2)cc1 (stereo not drawn)	-2	14	1	0.9
Cn1c(=O)c2c(nc(Sc3n[nH]c(N)n3)n2Cc2ccccc2Cl)n(C)c1=O	54*	15	0.5	0.8
COc1ccc(NC(=O)CN(C)S(=O)(=O)c2cccc3cccnc23)cc1	70*	90*	0.3	0.1
Cc1ccccc1CSc1n[nH]c(NS(=O)(=O)c2ccccc2)n1	36	18	0.6	0.8
SMILES	CYP2C19 inh	CYP2C9 inh	CYP2C19 activ	CYP2C9 activ
COc1cc(C(=O)Nc2ccc(-c3nc4cc(C)ccc4o3)c(O)c2)cc(OC)c1OC	23	31	0.8	0.7
Cn1c(N)c(C(=O)COC(=O)C2CCCCC2)c(=O)n(C)c1=O	11	-4	0.9	1
CCOc1ccc(C(=O)N2CCN(c3ccccc3)CC2)cc1OCC	39	41	0.6	0.6
CN(c1cccc(NC(=O)Nc2cccc(Cl)c2)c1)S(C)(=O)=O	62*	72*	0.4	0.3
Cc1cc(Cl)c(S(=O)(=O)N2CCCCCC2)cc1OCC(N)=O	12	-87	0.9	1.9
COc1ccccc1N1CCN(C(=O)CSc2ncccc2-c2nc3ccccc3[nH]2)CC1	74*	58*	0.3	0.4
O=c1c2c3c(sc2nc2n1CCC2)CCC3	-3	12	1	0.9
CC1C(C#N)=C(N)OC2=C1C(=O)CC(C)(C)C2 (stereo not drawn)	8	11	0.9	0.9
Cc1ccc(C)c(NC(=S)NC(NC(=O)N(C)C)C(Cl)(Cl)Cl)c1 (stereo not drawn)	70*	78*	0.3	0.2
Cc1ccccc1-n1c(SCc2c(C)noc2C)nnc1-c1c[nH]c2ccccc12	4	8	1	0.9
CC1CCCN(Cc2cnc(Cl)s2)C1 (stereo not drawn)	53*	2	0.5	1
CCOC(=O)c1c(CC(C)C)csc1NC(=O)CCl	22	62*	0.8	0.4
CN(Cc1ccccc1)c1nc2c(c(=O)[nH]c(=O)n2C)n1CCCc1ccccc1	21	49	0.8	0.5
Cc1cc(C)c(S(=O)(=O)N2CCC(C(=O)NCc3ccco3)CC2)c(C)c1	21	-179	0.8	2.8*
COc1ccccc1CNC(=O)CCS(=O)(=O)c1cccs1	83*	-88	0.2	1.9
Cc1oc(-c2cccs2)nc1CS(=O)CC(=O)NCCCN1CC(C)CC(C)C1 (stereo not drawn)	3	69*	1	0.3
CCOc1[nH]n(-c2ccc(Cl)cc2)c(=O)c1C=Nc1ccc(C)cc1	2	14	1	0.9
CCCCCc1ccc(S(=O)(=O)NCCc2ccncc2)cc1	100*	97*	0	0
CCc1cc2cccc(C)c2nc1SCC(=O)c1ccc(NC(C)=O)cc1	3	80*	1	0.2
Cc1ccc(NS(=O)(=O)c2cc(C(=O)NCCSC3CCCCC3)ccc2C)cc1	28	54*	0.7	0.5
O=S(=O)(c1ccccc1)N1C2CCC1CC(O)(c1cccnc1)C2 (stereo not drawn)	4	-8	1	1.1
CC(NC(=O)OC(C)(C)C)C(=O)Oc1cc2oc(=O)cc(-c3ccccc3)c2cc1Cl (stereo not drawn)	37	35	0.6	0.6
COc1ccc(N2CCN(C(c3cccc(OC)c3OC)c3nnnn3C3CCCC3)CC2)cc1 (stereo not drawn)	80*	73*	0.2	0.3
Cc1ccc2c(CN3CCN(S(=O)(=O)c4ccc5c(c4)OCCO5)CC3)cc(=O)oc2c1C	71*	70*	0.3	0.3
CCOc1ccccc1NC(=O)c1cccc2c1C(=O)N(CCOC)C2	67*	88*	0.3	0.1
SMILES	CYP2C19 inh	CYP2C9 inh	CYP2C19 activ	CYP2C9 activ
Cc1ccc2oc(=O)n(Cc3ccccc3OC(C)C)c2c1	86*	85*	0.1	0.1
COc1cc2c(cc1OC)C1=C(C#N)CN(C3CCCCC3)CN1CC2	68*	52*	0.3	0.5
CCOC(=O)N1CCC(NC(=O)c2cc3ccccn3n2)CC1	6	10	0.9	0.9
CN1CCCCc2c1[nH]c1ccccc1c2=O	0	-32	1	1.3
COC(=O)c1ccc(N2CCN(CC(=O)c3ccc(-c4ccccc4)cc3)CC2)c([N+](=O)[O-])c1	39	50*	0.6	0.5
CCC(C)NC(=O)c1ccccc1NC(=O)CN1C(=O)c2ccccc2S1(=O)=O (stereo not drawn)	10	85*	0.9	0.2
